ChEMBL document CHEMBL3988442, “University of Dundee, Small-Polar-MMV Screening Library” (2021)
About 1,200 (3.2%) of roughly 38,000 compounds showed an effect of 50% or more. The median lay at about -58%. The sample as a whole holds a higher share of strong results than the screen did.

tested on: Plasmodium falciparum; assay: Calibr Malaria Delayed Death Assay SOP; type: functional, organism-based; set-up: scale not given: in the data most compounds retested in dose-response had high values; details: concentration 4.99e-06 (unit not given; other assays of the set use mol/L)

Row | Structure (SMILES) | Percent Effect
1 | COc1cc2c(cc1CNC(=O)C(C)n1ccnc1C(C)C)OCCO2 (stereo not drawn) | 8.922%
2 | COCCN(CC1CC1)c1nc(CCN)nc2ccccc12 | 8.553%
3 | Cc1cnc(CN(C)C2CCN(Cc3nc4c(F)cccc4[nH]3)C2)o1 (stereo not drawn) | -76.29%
4 | Cc1ccc(CNC(=O)CNCC2CCN(CCO)CC2)s1 | -48.54%
5 | Cc1ccc(C)c(S(=O)(=O)N2CCN(C)C3(CCC(=O)N(C)CC3)C2)c1 (stereo not drawn) | -116.8%
6 | CC(C)(CN1CCC2(CCOCC2)CC1)N1CCOCC1 | -173.8%
7 | Cc1nc(C)c(S(=O)(=O)NC(=O)c2cccs2)s1 | -74.76%
8 | CCN1CCCC(O)(CNCc2ccccc2F)C1 (stereo not drawn) | 38.87%
9 | CC(C)CN1C(=O)C2(CCN(Cc3ccsc3)C2)c2ccccc21.O=C(O)C(F)(F)F (stereo not drawn) | -33.32%
10 | COc1cccc(CNCCc2cccc(C(N)=O)c2)c1 | -12.09%
11 | O=c1cc(Cn2ccnc2)nc2n1CCCN(Cc1ccncc1)C2 | -42.89%
12 | CN(C)CC1(O)CCCN(C(=O)Cn2nc3ccccc3n2)CC1 (stereo not drawn) | -95.76%
13 | COCCN1C(=O)[C@H]2CC[C@@H]1CN(S(=O)(=O)c1cccc(Cl)c1)C2 | -81.8%
14 | O=C(Cc1ccncc1)N1CCC2(CC1)CC(c1ccccc1)CO2.O=C(O)C(F)(F)F (stereo not drawn) | -32.94%
15 | CN1CCC(CNC(=O)c2cccc(CN3CCCCCC3)c2)C1 (stereo not drawn) | -131.1%
16 | COc1cnc(N2CC(N3CCOCC3)C2)nc1-c1ccnn1C | 75.52%
17 | CCCc1nnc(N2CCN(Cc3ccccc3OC)CC2)o1 | -122.5%
18 | Cc1cccc(NC(=O)c2[nH]nc(C(C)C)c2Br)n1 | 55.91%
19 | Clc1ccc(N2CCC(C3CCN(Cc4cccnc4)CC3)C2)nc1 (stereo not drawn) | 9.118%
20 | Cc1ncc(CN(C)CC(O)c2ccc(Br)cc2)s1 (stereo not drawn) | 19.44%
21 | CCNc1ccnc(CN2CCCC2C(=O)Nc2nccs2)c1 (stereo not drawn) | 94.9%
22 | CCn1ncc2c1CCCC2NCC1=Cc2ccccc2OC1 (stereo not drawn) | -139.8%
23 | Clc1ccc(N2CCN(CCCN3CCCCC3)CC2)nc1 | 68.33%
24 | Cc1nc(C2CCNCC2)cc(N2CCOc3ccccc3C2)n1 | 46.26%
25 | CCC(O)CN1CCN(C(=O)Cc2cc(Cl)ccc2OC)CC1 (stereo not drawn) | -20.59%
26 | COc1ccc(C(C(=O)O)N(C)CCN2CCCC2)c(C)c1 (stereo not drawn) | -56.58%

Row | Structure (SMILES) | Percent Effect
27 | O=c1[nH]c(NC2CCCC2)nc2nccc(-c3cccs3)c12 | 55.34%
28 | CCN(CC)[C@H]1COC[C@@H]2CN(Cc3cnn(C)c3)C[C@@H]21 | -7.149%
29 | COc1ccc(-c2nc(CN3CCc4cnc(C)nc4C3)no2)cc1 | -21.98%
30 | c1cnc(N2CCC3(COCc4cnc(N5CCOCC5)nc43)C2)nc1 (stereo not drawn) | -59.23%
31 | Cc1ccc(CN(C)C(=O)CCn2c(=O)n(C)c3ccccc32)o1 | -119.3%
32 | N#CCCN(Cc1ccccn1)C(=O)c1cccc(CN2CCCC2)c1 | -57.26%
33 | CCC[C@@H]1CN(C(=O)c2ccccc2-c2ncc[nH]2)C[C@H]1N(C)C | -89.87%
34 | COc1nccc(N2CC[C@H](N3CCOCC3)[C@H](CCCO)C2)c1C#N | -24.24%
35 | Cl.O=C(C1CC1)N1CCc2ccccc2C12CCNCC2 | -61.72%
36 | CCOc1ccccc1CN(CC)Cc1ccc(S(C)(=O)=O)cc1 | -21.06%
37 | Cn1cc(CNC2CCCOc3c(Cl)cccc32)cn1 (stereo not drawn) | 17.16%
38 | Cc1cc(F)c(S(=O)(=O)Nc2ccn(CCC#N)n2)cc1F | -82.35%
39 | COCC(O)CN1CCC(=O)N(CC(=O)C(C)(C)C)Cc2ccccc21 (stereo not drawn) | 3.723%
40 | Cc1nc(C)c(C(=O)N2CCN(CCOc3ccccc3C)CC2)o1 | -41.56%
41 | CNC(=O)[C@@]12CCC3(CCN(S(=O)(=O)C4CC4)CC3)[C@@H]1CN(C(C)=O)C2 | -121.6%
42 | CCc1nnc(CN2CCCCC2Cn2cncn2)o1 (stereo not drawn) | -69.23%
43 | COc1ccccc1C(C)NC(=O)NCCC(=O)NC1CCCCC1 (stereo not drawn) | -102.7%
44 | c1ccc(Oc2nccc3occc23)c(CN2CCCCC2)c1 | 71.51%
45 | Cc1[nH]c2ccc(CNC3CCN(Cc4ccccn4)CC3)cc2c1C | 93.27%
46 | CN1CCN([C@H]2COC[C@@H]3CN(Cc4cccnc4)C[C@@H]32)CC1 | -16.78%
47 | COCC1CCN(S(=O)(=O)NCC2COc3ccccc3C2)CC1 (stereo not drawn) | -101%
48 | CSCCC(NC(=O)c1nc(SC)ncc1Cl)C(=O)O (stereo not drawn) | -13.47%
49 | CNc1nnc(SCc2nnc(C(C)(C)C)o2)s1 | -74.95%
50 | CC(=O)Nc1ccc2nc(-c3nccn3C[C@@H]3CCCO3)ccc2c1 | -89.17%
51 | CC(O)(CNC(=O)c1cccnc1-n1cccn1)c1ccco1 (stereo not drawn) | -10.35%
52 | CCCN1CCN(c2ccc(-c3nc(C)no3)cn2)CC1 | -136.9%

Row | Structure (SMILES) | Percent Effect
53 | CN1CCO[C@@H]2CN(S(=O)(=O)c3ccc(F)cc3)CC[C@@H]2C1.O=C(O)C(F)(F)F | 61.54%
54 | Nc1nc2c(c(N3CCCC(c4nnc5ccccn45)C3)n1)CCNC2 (stereo not drawn) | 84.29%
55 | OC1(CNCc2cnc(N3CCOCC3)nc2)CCCCC1 | -76.92%
56 | CN1CCN(Cc2c(-c3ccco3)[nH]c3ncccc23)CC1 | -17.66%
57 | O=c1ncn(-c2ccc(F)cc2)c2ncccc12 | -138.9%
58 | CC(C)[C@@H]1CN(CCCOc2ccc(F)cc2)C[C@H]1NS(C)(=O)=O | 53.48%
59 | Cc1cc(S(=O)(=O)N2CCCN3CCCC3C2)ccc1F (stereo not drawn) | 67.89%
60 | Cc1cc(N2CCCN(CCc3ccccc3)CC2)ccn1 | 86.4%
61 | CCc1ncnc2c1CCN(S(=O)(=O)CC)CC2 | -41.95%
62 | CC(C)(C)c1ccc(C2(C(=O)NCCCS(C)(=O)=O)CC2)cc1 | -66.39%
63 | Cc1nccn1-c1cccc(C2CCCN(C3CCCC3)C2)n1 (stereo not drawn) | -3.48%
64 | CN(CC(N)=O)Cc1cc(Cl)cc2cccnc12 | -110.1%
65 | CN(Cc1ccccc1)c1ncccc1CNC1CN2CCC1CC2 (stereo not drawn) | 62.39%
66 | c1c(CN2CCOCC2)nc2n1CCN(C1CCOCC1)C2 | -53.44%
67 | CC(c1cccc(O)c1)N(C)S(=O)(=O)c1cccnc1 (stereo not drawn) | 70.34%
68 | Cc1cnc(N2CC[C@@H]3O[C@@H](COCC(=O)N(C)C)CC[C@@H]32)nc1.O=C(O)C(F)(F)F | -30.4%
69 | CCOc1cc(C(=O)n2cc(C)cn2)cc(OCC)c1OCC | -156.8%
70 | CN(Cc1ccccc1)c1ncccc1CNC1CCSCC1 | 25.77%
71 | O=C(O)C(F)(F)F.O=C(c1ccncc1)N1CCC2(CCCN(c3ncc(F)cn3)C2)C1 (stereo not drawn) | -90.51%
72 | Cc1ccc2nc(C(=O)N3CC(c4cccnc4)C3)cn2c1 | -27.83%
73 | Cc1cnc(NC(=O)C(C)Oc2ccc3c(c2)OCO3)s1 (stereo not drawn) | -125.5%
74 | CCOc1ccccc1NC(=O)NCCc1ccoc1 | -120.2%
75 | CC(C)c1nc(C2CCCN2Cc2ccon2)no1 (stereo not drawn) | -96.31%
76 | O=C(O)C(F)(F)F.c1cnc(N2CCCC3(CCN(CC4CCC4)C3)C2)nc1 (stereo not drawn) | 51.49%
77 | Cl.NC(=O)N1CC2(CCNCC2)c2cc(Cl)ccc21 | -64.91%
78 | CCn1ccnc1CN1CCCC(CO)(Cc2cccc(Cl)c2)C1 (stereo not drawn) | 76.24%

Row | Structure (SMILES) | Percent Effect
79 | Cc1nc(NCC23CCCN2CCC3)cc(C2CCCNC2)n1 (stereo not drawn) | -55.92%
80 | COc1cccc([C@@H]2CCN(Cc3[nH]nc(C)c3Cl)C[C@H]2O)c1 | -13.94%
81 | CN(C)S(=O)(=O)N1CCCC(c2cccc(Cc3ccc(Cl)cc3)n2)C1 (stereo not drawn) | -15.18%
82 | Fc1ccc(C2(CNC3=NCCCN3)CCC2)cc1.I | -5.202%
83 | COc1ccccc1CNC(C)c1ccc2[nH]c(=O)[nH]c2c1 (stereo not drawn) | -107.7%
84 | O=C1NCCCCC1Sc1ccccc1F (stereo not drawn) | -25.7%
85 | CCn1nc(C)c(CN(CCOC)Cc2ccccn2)c1C | -17.72%
86 | COCCC(=O)N1CCC2(CCN(Cc3ccc(C)cc3)CC2)C1.O=C(O)C(F)(F)F | -50.1%
87 | c1ccc(-n2nnnc2NCc2ccc3c(c2)OCO3)cc1 | -79.7%
88 | CC(C1CCN(Cc2ccc(N(C)C)nc2)CC1)N1CCOCC1 (stereo not drawn) | -9.646%
89 | CCOC(=O)C1(Cc2ccccc2)CCCN(Cc2nccn2CC)C1 (stereo not drawn) | 71.35%
90 | COC(=O)CC(NC(=O)c1cc(OC)c2c(c1)OCCO2)c1cccs1 (stereo not drawn) | -83.17%
91 | CCN1CC2(CC1=O)CN(Cc1ccoc1)CCN(C(=O)C(C)C)C2 (stereo not drawn) | -77.86%
92 | CC(c1ccc(F)cc1F)N1CCN(CCC(=O)NC(N)=O)CC1 (stereo not drawn) | 63.51%
93 | CCN1CCn2c(-c3cccc(F)c3)cnc2C12CCN(C(C)=O)CC2.O=C(O)C(F)(F)F | -93.41%
94 | Cc1nc(CN2CCCCC2Cn2cncn2)nc2ccccc12 (stereo not drawn) | -55.02%
95 | CCc1[nH]c2c(CNc3cncc(C(=O)N(C)C)n3)cc(C)cc2c1C | -71.53%
96 | CCc1ccc(OCC(O)CN2CCN(CCO)CC2)cc1.Cl.Cl (stereo not drawn) | -114.3%
97 | Cc1ccc(CN2Cc3nccn3CC(Cn3cncn3)C2)s1.O=C(O)C(F)(F)F (stereo not drawn) | -180.8%
98 | CC(C)Nc1nc2c(c(N(C)C)n1)CCN(Cc1nccn1C)CC2.O=C(O)C(F)(F)F | 53.11%
99 | Cc1cc(C)n(CC(C)NCCN2CCc3ccccc32)n1 (stereo not drawn) | 52.4%
100 | CCc1nc(CN2CCCN(C(=O)c3ccco3)CC2)cs1 | -4.304%
101 | O=C(CCc1nnc2ccccn2c1=O)NCc1cccnc1 | -35.93%
102 | Cc1ccc(CNC(=O)CN(C)CC2CCN(CCO)CC2)s1 | -11.16%
103 | Cn1ccc(C(=O)NCc2ccccc2CN2CCCCC2)cc1=O | -63.4%
